HCMV antiviral: inhibitors of human cytomegalovirus. HFF cells, HCMV-luciferase reporter, 72 h; stronger effect = lower value. activity change, negative = inhibition, % at 57.5 µM. 410,000 compounds, 4.5% hits; in the data active = activity change below about -60%; inconclusive = no clear call, values can overlap the other calls; inactive = above about -39%; also: % is scaled to controls: 0 for no effect and ±100 for the full control effect
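Human foreskin fibroblasts infected with luciferase-reporter HCMV at MOI 1 PFU/cell, compounds at two doses. Luciferase measured 72 h post infection; normalized to buffer-only basal and Salinomycin (10uM) controls.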
HCV inhibitor: blocks hepatitis C virus; Huh7.5.1 HCVcc-Cre infection, luciferase reporter, 44 h; AID 651820; 340,000 compounds, 3.4% hits; Potency, µM (top dose mostly 41.8 µM), inactives show at the top dose activity change, negative = inhibition, most hits filed as inhibitors; active = well fitted inhibition curve with a large enough effect; inconclusive = small, poorly fitted or top-dose-only effect, or another doubt; inactive = no such curve, though single readings can be large or run the other way; also: potency is read from the fitted curve at half-maximal effect; % is scaled to controls: 0 for no effect and ±100 for the full control effect
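Cells seeded at 1,000/well and cultured 4 h, then compounds added followed by HCVcc-Cre virus (~0.5 moi). After 44 h further culture, luciferase substrate was added, plates held 15 min at room temperature, and luminescence read for 15 sec.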
SARS PLpro yeast-1: inhibitors of SARS-CoV papain-like protease in yeast. 330,000 compounds, 0.19% hits. S. cerevisiae expressing SARS-CoV PLpro, growth rescue. Potency, µM (titrated, usually from 32.9 µM), inactives show at the top dose activity, positive = growth rescue, most hits filed as activators. AID 485353; calls by dose curve; also: potency is read from the fitted curve at half-maximal effect; 0% is about no effect; nearly all actives have a fitted effect of over 55% in size
FMDV antiviral: foot and mouth disease virus antiviral activity. Potency, µM (highest dose often 57.9 µM), inactives show top-dose activity change, negative = inhibition, usual class: inhibitors. 410,000 compounds, 1.2% hits. AID 1159524. FMDV antiviral cell-based qHTS; calls by dose curve; tested in HEK293T cells; also: read-out not given here; potency is read from the fitted curve at half-maximal effect; % is scaled to controls: 0 for no effect and ±100 for the full control effect; nearly all actives have a fitted effect of over 45% in size
Lassa entry inh: blocks Lassa virus binding to or entry into cells; Potency, µM (top dose mostly 37.9 µM), inactives show at the highest dose activity change, negative = inhibition, hits mostly inhibitors; AID 540256; 300,000 compounds, 1.2% hits; Lassa virus pseudotype entry inhibition, cell reporter; calls by dose curve; tested in HEK293 cells; also: potency is read from the fitted curve at half-maximal effect; % is scaled to controls: 0 for no effect and ±100 for the full control effect; nearly all actives have a fitted effect of over 50% in size
Marburg entry inh: Marburg virus entry inhibition; Marburg virus pseudotyped entry inhibition, cell reporter; 300,000 compounds, 1.8% hits; Potency, µM (top dose mostly 37.8 µM), inactives show top-dose activity change, negative = inhibition, hits mostly inhibitors; AID 540276; calls by dose curve; tested in HEK293 cells; also: potency is read from the fitted curve at half-maximal effect; % is scaled to controls: 0 for no effect and ±100 for the full control effect
SARS PLpro yeast-2: Inhibits SARS-CoV PLP in yeast, hit validation | shares compounds with SARS PLpro yeast-1 | yeast expressing SARS-CoV PLpro, growth phenotype rescue | calls only | 1,000 compounds, 19% hits; call rule not given here
An asterisk follows results filed as active; i = inactive; u = inconclusive; x = no result shown; + = active, no number; [ ] = remark or other dose. Sampled rows, rich in hits. Any-hit rate of the full collection: about 8%.

SMILES	HCMV antiviral	HCV inhibitor	SARS PLpro yeast-1	FMDV antiviral	Lassa entry inh	Marburg entry inh	SARS PLpro yeast-2
Cc1c(Cl)cnc(NC(=O)COC(=O)CCc2nc3ccccc3s2)c1Cl	41	15%	4%	-8%	6%	16%	x
O=C(Nc1ccc(S(=O)(=O)Nc2ccccc2F)cc1)N1CCCCC1	19	-17%	u	19%	-2%	1%	+
COc1ccc(OC)c(-c2ccnc(-n3ncc(C(=O)N4CCN(CCO)CC4)c3C3CC3)n2)c1	x	x	x	-8%	x	x	x
C[C@@H]1C(=O)CC2C(C)(C)CCC[C@]2(C)[C@@]1(O)CCc1ccoc1 (some centres undefined)	x	x	x	-9%	x	x	x
COc1ccc(CCNC(=O)CSCC(=O)Nc2cc(S(C)(=O)=O)ccc2Cl)cc1	0	1%	-1%	-11%	x	x	x
CCSc1nnc(NC(=O)c2cccc(S(=O)(=O)N(C)c3ccccc3)c2)s1	49	5%	3%	-10%	4%	-14%	x
Clc1ccc(CNC23CN4CN(CN(C4)C2)C3)c(Cl)c1	-29	4%	u	-20%	22%	13%	i
CC(=O)Nc1ccc(NC(=O)C(C)OC(=O)c2c(NC(C)=O)sc(C)c2C)cc1 (centres undefined)	-16	-22%	u	-8%	x	x	i
CCOc1ccccc1Nc1nnc(SCc2nnc(-c3cc(OC)c(OC)c(OC)c3)o2)s1	-13	u	u	u	-18%	u	i
COc1ccc(N(C(C)C(=O)NN=C2CCCC2)S(C)(=O)=O)cc1 (centres undefined)	-30	12%	11µM*	1%	x	x	i
NC(N)=NC1=NC(=O)/C(=C/c2ccccc2-n2cccn2)S1	-21	0%	x	-10%	-17%	u	i
CCCCC/C=C\C/C=C\C/C=C\C=C\[C@@H](O)CCCC(=O)O	x	x	x	-18%[0.463 µM]	x	x	x
Cc1cccc(OCC(=O)Nc2ccc(OCc3cc(=O)n4cc(C)ccc4n3)cc2)c1	11	x	x	-28%	0%[46.1 µM]	x	x
C/C(=N\NC(=O)c1ccccc1)c1c(C)[nH]n(-c2ccccc2)c1=O	-97*	u	6.3µM*	-3%	-15%[46.1 µM]	u	i
COc1cc(/C=C/C(=O)O)ccc1OS(=O)(=O)c1cc(Br)ccc1C	-7	19%	10µM*	-9%	x	x	i
O=C(CN1Cc2ccccc2OC(c2ccsc2)C1)N1CCC(c2nc3ccccc3[nH]2)CC1 (centres undefined)	x	x	x	8%	x	x	x
COC(=O)N[C@H](CC(C)=O)c1ccc(Cl)cc1	x	x	x	x	x	3%[14.2 µM]	x
CN(C)NC(=S)Nc1ccc(Cl)cc1	-9	12%	11µM*	x	4%	15%	+
CCn1c(=O)c(=O)[nH]c2cc(C(=O)N(C)Cc3ccc(OC)c(F)c3)ccc21	u	17%	1%	-7%	-7%	-9%	x
Cc1cc(C)nc(NS(=O)(=O)c2ccc(NC(=S)NC(=O)CC(C)C)cc2)n1	69	22%	u	110%	-24%	u	i
Cc1ncc(CO)c(/C=N/NC(=S)Nc2ccc(F)cc2)c1O	-12	-19%	5.6µM*	0%	u	14µM*	i
O=C(Cc1ccccc1[N+](=O)[O-])NCc1ccc(Cl)cc1Cl	158	-6%	u	19%	u	u	i
CCc1nnc(NC(=O)c2ccc(S(=O)(=O)N(CC(C)C)CC(C)C)cc2)o1	-9	10%	u	6%	u	u	+
Cc1cccc(C)c1NC(=O)COC(=O)C1C2CC3OC(=O)C1C3C2 (centres undefined)	13	20%	11µM*	11%	x	0%[46.1 µM]	i
CC(=O)N(C)Cc1ccc(C(=O)CCl)cc1	-22	u	7.9µM*	u	-9%	-1%[46.1 µM]	+
SMILES	HCMV antiviral	HCV inhibitor	SARS PLpro yeast-1	FMDV antiviral	Lassa entry inh	Marburg entry inh	SARS PLpro yeast-2
CCOC(=O)c1ccc(-c2ccc(C3Nc4ccccc4C(=O)N3O)o2)cc1 (centres undefined)	52	u	5µM*	u	u	u	u
Cc1cccc(NC(=O)COc2cccc3c2CCNC3=O)c1	38	x	x	-6%	x	x	x
CCOC(=O)/C(C#N)=C/c1c(OCC)n(CC)c2ccccc12	u	-23%	13µM*	-21%	u	5%	i
Cc1ccc(NC(=S)NCCSc2ccc(Cl)cc2)cc1	u	-15%	11%	19%	-9%	u	x
CC(=O)NCCc1cc2ccc(C)cc2[nH]c1=O	95	-4%	u	-4%	4%	1%	i
Cc1cccc(N(C)S(=O)(=O)c2cc3[nH]c(=O)c(=O)[nH]c3cc2C)c1	4	x	x	-8%	-9%[46.1 µM]	x	x
COc1cccc(C(=O)Nc2nc(-c3ccccc3)c(-c3ccccc3)o2)c1	u	u	u	-10%	u	u	+
O=C(COC(=O)CCC(=O)c1cccs1)Nc1ccccc1[N+](=O)[O-]	u	10%	6%	-10%	x	x	x
Cc1ccc(NC(=O)Nc2ccc3c(c2)OCO3)c(OC(F)F)c1	62	-27%	-9%	50%	-24%	-22%	x
O=C(N/N=C/c1c(O)n(CCc2ccccc2)c(=O)[nH]c1=O)c1ccncc1	-17	17%	-9%	-11%	11%	4%	x
O=C(Oc1c(CN2CCOCC2)cc(Cl)c2cccnc12)c1ccccc1F	-85*	u	2.5µM*	-16%	u	u	u
CCCN(CCC)C(=O)Cn1c(=O)n(-c2cccc(OC)c2)c(=O)c2c(C)c(C(=O)N(C)C)sc21	48	x	x	-24%	3%[46.1 µM]	x	x
COc1ccc2c3n([n+]([O-])c2c1)CCN=C3c1ccc(Cl)cc1	-6	13%	u	32%	x	x	i
CCN(CC)C(=O)c1c(-c2ccccc2)c(-c2ccccc2)nn(C)c1=O	-35	x	x	-6%	-13%[46.1 µM]	u	x
CC(=O)c1ccccc1-c1ccc2c(c1)CC(CNC(=O)Cc1c[nH]c3ccccc13)O2 (centres undefined)	x	x	x	0%	x	x	x
O=C(N/N=C/c1c(O)n(-c2ccc(Cl)cn2)c(=O)c2ccccc12)c1ccncc1	-1	14%	13µM*	-2%	6%	21%	i
C[C@@H]1C[C@H]2[C@@H]3CCC4=CC(=O)C=C[C@]4(C)[C@@]3(F)[C@@H](O)C[C@]2(C)[C@H]1C(=O)CO	83	5%[8.37 µM]	10µM*	-22%	-22%	0%	i
N#C/C(=N/O)c1nc(-c2ccccc2)cs1	x	x	x	x	x	15%	x
CC(=O)N1CCC[C@H]1C(=O)N1CCc2c(cnc(C)c2CNC(=O)/C=C/c2cccs2)C1	x	x	x	6%	x	x	x

Screening data deposited in PubChem by National Center for Advancing Translational Sciences (NCATS).
